Screening results (PubChem BioAssay)
UHRF1 binding – blocks human UHRF1 binding to methylated DNA; Q96T88; UHRF1 binding to methylated oligo, TR-FRET; inhibition, % at 4.4 µM; 0.75% of 370,000 active; in the data active = inhibition above about 21%;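 note: UHRF1 SRA domain binding a hemimethylated CpG hairpin DNA probe; 0% = median of test compound wells and 100% = reference inhibitor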
MBD2 DNA inh – blocks human MBD2 binding to methylated DNA; Q9UBB5; TR-FRET, MBD2 binding to methylated oligonucleotide; inhibition, % at 4.4 µM; 0.31% of 370,000 active; AID 686964; in the data active = inhibition above about 13%
Neddyl block – cullin neddylation inhibition. 0.58% of 360,000 active. TR-FRET cullin neddylation, biochemical. calls only at 25 µM. P61081+Q13564; in the data active = inhibition above about 36%
KLK7 zymogen act – proKLK7 (human) activation, primary screen; P49862; purified proKLK7, EDANS-DABCYL substrate fluorescence; 100% is mature enzyme control, 0% vehicle; activation, % at 7 µM; 0.9% of 370,000 active; AID 652039;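 active = activation above the mean of all tested compounds plus 3 SD, computed per campaign excluding outliers beyond control limits, cut at about 13% in these data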
LEDGF integ inh – blocks HIV-1 LEDGF/p75-dependent DNA integration. 0.64% of 370,000 active. TR-FRET IN-LEDGF/p75 DNA integration, Eu/Cy5. AID 743269. inhibition, % at 3.7 µM;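 active = inhibition above the screen-wide mean plus 3 SD, cut at about 13% in these data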;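 note: signal is the Cy5 over europium emission ratio at 671 and 618 nm; 0% = plate median of compound wells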
Rin1 Abl inh – inhibitors of human Rin1-Abl protein interaction | P00519+Q13671 | TR-FRET Rin1/Abl binding, biochemical | inhibition, % at 7.35 µM | 0.4% of 360,000 active | AID 588664; in the data active = inhibition above about 5%, passing the limit was not always enough
KLK7 act conf – confirmation of human kallikrein-7 zymogen activators. 68% of 3,200 active. purified proKLK7, EDANS-DABCYL substrate fluorescence; scaled: vehicle 0, mature enzyme 100. activation, % at 7 µM. shares compounds with KLK7 zymogen act. AID 686949;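 active = activation, as change over the incubation, above the mean of all tested compounds plus 3 SD, cut at about 13% in these data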
EDANS-DABCYL int – optically interferes with EDANS-DABCYL signal, flagging KLK7 hits. activation, % at 7 µM. AID 686952. shares compounds with KLK7 zymogen act. 80% of 3,200 active. EDANS-DABCYL substrate fluorescence interference, no enzyme, 4 h; solvent 0%, active enzyme control 100%;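 active = activation above the all-compound mean plus 3 SD, ignoring values outside control-based bounds, cut at about 4.8% in these data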;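 note: value is the 4 h activation minus the activation read at time zero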
Starred values were filed as active, the others as inactive. This is a sample that favours compounds with a hit; in the whole collection about 3.1% have one here.

CCC[C@H]1[C@@H](NC(=O)c2cccc(N(C)C)c2)CC[C@@]23CCCN2C(=O)CCC[C@@H]13 was read as UHRF1 binding -2, MBD2 DNA inh 1 and LEDGF integ inh -2.
`c1cc(-c2ccc(CN3CCOCC3)cc2)n2ccnc2c1` gave UHRF1 binding -1, MBD2 DNA inh 2, KLK7 zymogen act 24*, LEDGF integ inh 2, Rin1 Abl inh -2, KLK7 act conf 21* and EDANS-DABCYL int 22*.
Screening CCOC(=O)c1c(NC(=O)C2CCCO2)sc(C(N)=O)c1C (configuration not stated) returned UHRF1 binding -2, MBD2 DNA inh -4, Neddyl block inactive, KLK7 zymogen act 0, LEDGF integ inh 0 and Rin1 Abl inh -5.
Screening CN(CC(=O)Nc1cccc(F)c1)C(=O)/C=C/c1ccc(Br)s1 returned UHRF1 binding 2, MBD2 DNA inh 5, Neddyl block inactive, KLK7 zymogen act 0, LEDGF integ inh -8 and Rin1 Abl inh -1.
`O=C(COC(=O)C1=Cc2ccccc2OC1)NCc1ccc(F)cc1` gave Neddyl block inactive and Rin1 Abl inh -1.
For CCN(CC)C(=O)[C@H]1C[C@H](CC(=O)NC/C=C(\C)CCC=C(C)C)C(=O)N2CCc3c([nH]c4cc(-c5ccco5)ccc34)[C@]12C the results were UHRF1 binding 0, MBD2 DNA inh 0, KLK7 zymogen act 19*, LEDGF integ inh 5, Rin1 Abl inh 5, KLK7 act conf 4 and EDANS-DABCYL int 12*.
COc1ccc2[nH]c3c(c2c1)CCN1C(=O)C(CC(=O)NCCc2ccccn2)C[C@H](C(=O)N(C(C)C)C(C)C)[C@@]31C (some centres not stated) was read as UHRF1 binding 2, MBD2 DNA inh 1, Neddyl block inactive, KLK7 zymogen act 1, LEDGF integ inh 0 and Rin1 Abl inh -1.
For Nc1ccccc1Sc1ccc(C(=O)c2ccccc2C(=O)O)cc1[N+](=O)[O-] the results were UHRF1 binding 9, MBD2 DNA inh -5, Neddyl block inactive, KLK7 zymogen act 0, LEDGF integ inh 5 and Rin1 Abl inh 0.
Screening CCNc1nc2nc3ccc(C)cn3c(=O)c2cc1C(=O)NCC1CCCO1 (configuration not stated) returned UHRF1 binding -2, MBD2 DNA inh -3, Neddyl block inactive, KLK7 zymogen act 75*, LEDGF integ inh -1, Rin1 Abl inh -3, KLK7 act conf 69* and EDANS-DABCYL int 69*.
Cc1cc(C)[n+](-c2ccc(C(C)C)cc2)c2[nH]c(=O)[nH]c(=O)c12 was read as UHRF1 binding 2, MBD2 DNA inh 9, KLK7 zymogen act 27*, LEDGF integ inh 2, Rin1 Abl inh 1, KLK7 act conf 61* and EDANS-DABCYL int 65*.
O=c1[nH]c2ccccc2nc1/C=C/c1ccc(O)cc1 was read as UHRF1 binding -5, MBD2 DNA inh -1, Neddyl block inactive, KLK7 zymogen act 5, LEDGF integ inh 2 and Rin1 Abl inh -3.
`Cc1cc(OC(C)C(=O)NCc2ccccn2)c2c(C)cc(=O)oc2c1` (configuration not stated) gave UHRF1 binding 0, MBD2 DNA inh -4, KLK7 zymogen act 14*, LEDGF integ inh 2, Rin1 Abl inh 1, KLK7 act conf 11 and EDANS-DABCYL int 12*.
Cc1sc2ncn(/N=C/c3ccco3)c(=O)c2c1C was read as UHRF1 binding 0, MBD2 DNA inh 1, Neddyl block inactive, KLK7 zymogen act 0, LEDGF integ inh 0 and Rin1 Abl inh -3.
Screening CCC(C)(C)n1nnnc1CN(Cc1cc2cc(OC)c(OC)cc2[nH]c1=O)C1CCCC1 returned UHRF1 binding 0, MBD2 DNA inh -8, KLK7 zymogen act 16*, LEDGF integ inh 3, Rin1 Abl inh 1, KLK7 act conf -12 and EDANS-DABCYL int -8.
